The values below come from PubChem BioAssay AID489043 (National Center for Advancing Translational Sciences (NCATS), 2010).

Records with an inconclusive call do not appear. A number with no mark means an inactive call. Activity calls are given as the source filed them. Calls follow the shape of the dose curve; as a rule, active = well fitted activation curve with a large enough effect; inconclusive = small, poorly fitted or top-dose-only effect; inactive = flat fitted curve, though single readings scatter.
Potency is read from the fitted curve at half-maximal effect.

Sequence of Relaxin receptor 2 (Homo sapiens) (Q8WXD0 whole entry, looked up): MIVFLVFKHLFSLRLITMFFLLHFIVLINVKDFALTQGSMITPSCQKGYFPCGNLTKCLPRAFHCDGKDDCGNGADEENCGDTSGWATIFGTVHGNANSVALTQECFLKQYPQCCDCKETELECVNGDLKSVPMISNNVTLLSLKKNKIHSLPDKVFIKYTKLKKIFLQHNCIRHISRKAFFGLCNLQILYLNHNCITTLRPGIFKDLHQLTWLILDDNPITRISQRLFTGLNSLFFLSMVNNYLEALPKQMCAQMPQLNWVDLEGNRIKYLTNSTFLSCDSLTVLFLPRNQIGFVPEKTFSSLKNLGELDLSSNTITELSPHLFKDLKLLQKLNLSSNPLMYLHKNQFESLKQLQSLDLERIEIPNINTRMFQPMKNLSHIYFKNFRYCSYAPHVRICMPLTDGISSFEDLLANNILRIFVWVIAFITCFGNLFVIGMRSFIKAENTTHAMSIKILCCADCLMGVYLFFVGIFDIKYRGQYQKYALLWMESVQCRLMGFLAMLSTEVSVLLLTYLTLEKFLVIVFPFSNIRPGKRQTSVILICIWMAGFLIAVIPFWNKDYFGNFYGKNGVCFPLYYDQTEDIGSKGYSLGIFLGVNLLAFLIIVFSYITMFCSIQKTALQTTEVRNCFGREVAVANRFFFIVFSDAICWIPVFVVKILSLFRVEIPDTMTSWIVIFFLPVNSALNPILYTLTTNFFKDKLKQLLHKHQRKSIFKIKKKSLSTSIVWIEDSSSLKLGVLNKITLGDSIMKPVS

For the test, the target named is Relaxin receptor 2 (Homo sapiens) (UniProt Q8WXD0). The test can be described thus: qHTS Assay for Agonists of the Relaxin Receptor RXFP1: RXFP2 Hit Validation. Also: nearly all actives have a fitted effect of over 65% in size.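 As to activation: 0% = buffer only basal cAMP and 100% = 29 nM porcine relaxin.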 To be noted: HEK293 RXFP2 cAMP TR-FRET, 30 min; series mostly up to 115 µM; activation: at the top concentration. In outline:
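Concentration-response EC50s (Hill equation) come from a cAMP TR-FRET assay in HEK293 RXFP2 cells, compound for 30 min at 37C with PDE4 inhibitor.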
Turning to `Cn1c(=O)c2c(ncn2CC(=O)N/N=C/c2cn[nH]c2-c2ccc(F)cc2)n(C)c1=O`, the Potency is 21.8 µM (active).
Still for that read-out and setting: the value for `N#Cc1c(N)nc(SCC(=O)C23CC4CC(CC(C4)C2)C3)c(C#N)c1-c1ccc(Cl)cc1` was 12.3 µM (active).
Still for that read-out and setting: in the case of `CC(=O)Nc1cccc(NC(=O)CSc2nc3c(c(=O)n(C)c(=O)n3C)n2C)c1` it was 34.6 µM (active); in that of `CCOC(=O)CNC(=O)CSc1nc2c(C)cccc2cc1CC`, 19.4 µM (active).
Regarding `O=C(Nc1ccccc1C(=O)N1CCOCC1)c1ccco1`, the “activation” value is 0.881% [at 125 µM].
With `O=C(O)c1cc(-c2ccco2)nc2ccc(Br)cc12`, the Potency was 17.3 µM (active).
Take `CCOC(=O)c1sc(NC(=O)CCc2ccc(OC)cc2)nc1C`: the Potency is 17.3 µM (active).
For `O=C(CCc1nnc2ccc(NCCCN3CCCC3=O)nn12)NCc1ccccc1Cl`, the “activation” value was 8.46%.
For `Nc1ncnc2c1ncn2C1OC(CO)C(O)C1O` (stereo not given), the Potency is 7.76 µM (active).
With `CC(=O)c1sc(NC(=O)C(C)C)nc1C`, the Potency was 15.4 µM (active).
For `O=C(O)CCNc1ccc(NCCC(=O)O)c2c1C(=O)c1ccccc1C2=O`, the “activation” value is 1.48%.
With `Cc1ccc(NC(=O)CCc2nnc3ccc(N4CCN(C)CC4)nn23)cc1F`, the Potency is 38.9 µM (active).
For the compound `COc1ccc(C(=O)Nc2ccc(Cl)cc2C(=O)NCc2ccco2)cc1`, the Potency is 42.1 µM (active).
As to `COc1ccc(NC(=O)CCCc2nnc3n(C)c(=O)c4sccc4n23)cc1`, the Potency is 34.6 µM (active).
For `COc1ccc(CN2C(=O)c3cccnc3C2=O)cc1S(=O)(=O)NC1CCCCC1`, the Potency was 34.6 µM (active).
